# Assay outcomes deposited in PubChem by National Center for Advancing Translational Sciences (NCATS).
# FMDV FLuc = antivirals against foot and mouth disease virus; FMDV antiviral cell assay, firefly luciferase signal; Potency, µM (series often up to 57.5 µM), actives largely listed as inhibitors; 0.23% of 120,000 active; note: nearly all actives have a fitted effect of over 60% in size
# FMDV Renilla = FMDV antiviral activity by Renilla signal; FMDV replicon cells, Renilla luciferase signal; Potency, µM (series often up to 57.5 µM), usual class: inhibitors; 0.32% of 120,000 active; note: nearly all actives have a fitted effect of over 55% in size
# Hits are given with their value; 0 = inactive; ? = inconclusive; [ ] = dose if it differs, or a comment. Only some compounds are listed: those with a hit (about 0.51% of all), similar ones and a draw of the others. Calls come from the whole dose curve.
SMILES,FMDV FLuc,FMDV Renilla
CCc1ccc2oc(C(=O)NCCc3ccc(OC)c(OC)c3)cc(=O)c2c1,35µM,?
COc1ccc2c(=O)c(-c3ccc(OC)c(OC)c3)c(C(F)(F)F)oc2c1,0,0
CNC(=O)c1cccc(CNC(=O)C2CCCC2)c1,0,0
Cn1c(=O)c2c(ncn2Cc2ccc(F)cc2)n(C)c1=O,0,0
COc1ccc(CCNCc2ccc(Br)cc2)cc1,0,13µM
Cc1c(C)c2ccc(OCC(=O)NCCc3ccc(S(N)(=O)=O)cc3)cc2oc1=O,0,0
CCc1c(C)sc2c1CCN(Cc1ccccc1C#N)C2c1ccccc1 (stereo unspecified),0,0
CCOc1ccc2c(=O)c(-c3ccc(OC)c(OC)c3)c(C)oc2c1,0,0
CC(=O)c1c(C)[nH]c(C(=O)C(C)OC(=O)c2ccc(F)cc2)c1C (stereo unspecified),0,0[1.06 µM]
Nc1sccc1C(=O)NCc1ccncc1,0,0
COc1ccc(C(=O)Nc2cnc3c(cnn3C(C)C)c2)cc1S(=O)(=O)N1CCCC1,32µM,?
CCc1nn2c(=O)cc(CNc3ccccc3NC(=O)c3ccccc3)nc2s1,0,0
CCN(CC)c1cc(C)nc(Nc2ccc(NC(=O)CCCc3ccccc3)cc2)n1,?,32µM
CCc1cc2c(=O)c(Oc3ccc(F)cc3)c(C(F)(F)F)oc2cc1OC(C)=O,14.1µM,10µM
N#CC1=C(SCc2ccc(Cl)cc2)NC(=O)C(C#N)C12CCCC2 (stereo unspecified),?,10µM
COc1ccc2c(c1)c(C(C)=O)c(C)n2CCc1ccc(OC)c(OC)c1,0,0
CCCCNC(=O)c1cc2n(n1)CCCN(Cc1ccc(C)cc1)C2=O,0,0
CCOC(=O)C1=CN(c2ccccc2)C=C(C(=O)OCC)C1c1ccc(F)cc1,0,0
CCC(=O)Nc1nnc(SCc2cc(=O)c3cc(C)ccc3[nH]2)s1,0,0
Cc1nc2cc(-c3cccc(F)c3)nn2c(C)c1CCC(=O)N1CCN(c2ccc(F)cc2)CC1,?,0
N#Cc1ccc(Oc2ccccc2Oc2ccc(C#N)c(C#N)c2)cc1C#N,0,0
Cc1cnc(C(=O)OCc2ccc(Cl)cc2)cn1,0,0
CCc1cccc(OCC(O)Cn2cnc3c2c(=O)n(C)c(=O)n3C)c1 (stereo unspecified),0,0
COc1cccc(Nc2nc3ccccc3nc2NS(=O)(=O)c2cccc(Cl)c2)c1,?,0
O=C1CC(c2ccccc2O)Cc2nc(N3CCN(c4ccccc4F)CC3)ncc21 (stereo unspecified),?,11µM
SMILES,FMDV FLuc,FMDV Renilla
COc1ccc(CNCCc2ccc(F)cc2)cc1,0,0[1.06 µM]
CCCNC(=O)NC(C)c1ccccn1 (stereo unspecified),0,0
O=C(Nc1c(NCc2ccccc2)c2ccccc2oc1=O)c1ccco1,0,0
CCN1CCC(NC(=O)Cc2cc(Cl)c3c(c2)OCCCO3)CC1,0,0
O=C1CCCN1c1ccc(-c2csc(-c3cccs3)n2)cc1,0,0
CCn1c(NCc2ccccc2)nc2c1c(=O)n(C)c(=O)n2C,0,0
COc1cc(CN(C(=O)c2cccc(Cl)c2)c2ccccn2)cc(OC)c1OC,?,0
O=C(O)c1ccccc1C(=O)/C=C/c1ccc(Cl)cc1,0,28µM
N#Cc1ccc(CN2CCN(C(=O)c3ccc(Cn4nnc5ccccc54)cc3)CC2)cc1,6.31µM,5.01µM
O=C(CCc1ccccc1)NC1(C(F)(F)F)C(=O)Nc2c1c(=O)[nH]c(=O)n2CCc1ccccc1 (stereo unspecified),0,0
COC(=O)c1cccc(NC(=O)CSc2ncnc3c(-c4ccc(OC)cc4)c[nH]c23)c1,0,0
CCCCOc1ccc(CNC(=O)c2cc3n(n2)CCCN(Cc2ccc(C)cc2)C3=O)cc1,14µM,0
COc1ccc(NS(=O)(=O)c2ccc(-c3cnc(C4CC4)o3)cc2)cc1OC,8.9µM,0
O=C(Nc1ccncc1)c1cccc(OCc2ccc(F)cc2)c1,?,6.3µM
Cc1cc(N(C)C)nc(Nc2ccc(NC(=O)Nc3ccc(F)cc3)cc2)n1,0,0
CCOc1ccc(S(=O)(=O)Nc2nc3ccccc3nc2Nc2ccc(F)cc2)cc1,0,0
COc1cc(CN2CCc3nc(N4CCN(c5ncccn5)CC4)ncc3C2)cc(OC)c1OC,?,7.1µM
CN(C)c1ccc(Nc2nc(-c3cc4ccccc4oc3=O)cs2)cc1,0,0
CCCn1ccc2c(OCC(=O)NCc3ccc(C)cc3)cccc2c1=O,0,0
O=C(NCC1CCN(C2CCCC2)C1)Nc1ccc(Br)cc1F (stereo unspecified),0,0
CCCCOc1ccc(C(=O)NCCc2csc(-c3ccc(OC)cc3)n2)cc1,13µM,11µM
Cc1ccc(OCC(=O)Nc2nnc(SCc3cc(=O)c4ccccc4[nH]3)s2)cc1,0,0
O=S(=O)(c1ccc2c(c1)CCN2)N1CCCCC1,0,0
CC(=O)c1c(C)[nH]c(C(=O)C(C)N(C)Cc2cccc(F)c2)c1C (stereo unspecified),?,4µM
COC(=O)CN1C(=O)CSc2ccc(S(=O)(=O)Nc3ccc(C)c(N(C)C)c3)cc21,?,0
SMILES,FMDV FLuc,FMDV Renilla
Cn1c(=O)[nH]c(=O)c2c1nc(SCc1ccc(F)cc1)n2Cc1ccccc1,0,0
CCn1c2c(c(=O)n3ncc(C(=O)N4CCN(c5ccc(Cl)cc5)CC4)c13)CN(Cc1ccc(OC)cc1)CC2,?,22µM
CCN(Cc1ccc(C(=O)Nc2cccc(C(=O)NC3CC3)c2)cc1)C(C)C,0,0
CCc1ccc(-c2nc(CSCC(=O)NCCCOC)c(C)o2)cc1,25.1µM,0
CCc1c(C)sc(NC(=O)C(F)(F)C(F)(F)C(F)(F)C(F)(F)F)c1C#N,22µM,25µM
CC(=O)N1CCN(Cc2csc(-c3ccc(C(F)(F)F)cc3)n2)CC1,20µM,12.6µM
C=CCNC(=O)COC(=O)c1cc(-c2ccc(C)o2)nc2ccccc12,0,0
COc1ccc2c(c1)c(C(C)=O)c(C)n2CCc1ccccc1,?,11µM
CCN(CC)c1ccc(NS(=O)(=O)c2ccc(C)c(C)c2)cc1,0,0[1.06 µM]
Cc1nc2cc(-c3ccccc3)nn2c(C)c1CCC(=O)Nc1ccc(F)cc1F,?,0
Cc1nc2cc(-c3cccc(F)c3)nn2c(C)c1CCC(=O)Nc1ccc(CN2CCCC2)cc1,?,0
CC(C)Sc1nc2c(c(=O)n(C)c(=O)n2C)n1Cc1cccc2ccccc12,0,0
O=C(Nc1nc(-c2ccc(Cl)cc2Cl)cs1)C1CCN(C(=O)c2ccco2)CC1,?,35.5µM
Cc1nc(N2CCC(C(=O)Nc3cccc(Br)c3)CC2)c2c(C)c(C)oc2n1,18µM,?
Cc1ccc(-c2cnc(CCC(=O)Nc3ccc(C)c(F)c3)o2)cc1C,0,0
O=C(Nc1ccc2ccccc2n1)c1ccc(S(=O)(=O)NC2CC2)cc1,0,0
O=C(c1ccccc1Br)N(Cc1ccc2cc[nH]c2c1)C1CC1,?,0
Nc1nccnc1C(=O)NCc1ccc(CN2CCCCC2)cc1,0,0
O=C(Nc1cccc(S(=O)(=O)N2CCCCC2)c1)c1ccc(OCc2cn3ccccc3n2)cc1,0,0
COc1ccc(-c2nc(SCc3cc(=O)c4cc(C)ccc4[nH]3)n[nH]2)cc1,0,?
COc1ccc(CCNC(=O)c2cc(=O)c3ccccc3o2)cc1OC,0,0
O=C(CSc1cnc2ccccc2n1)c1ccc2c(c1)OCCO2,0,0
